In PubChem BioAssay AID1415 (NMMLSC, 2008) one finds binding response (% of control) data, which are given here for 48 molecules.

About 710 (0.32%) of roughly 220,000 compounds were called active. Rule as the data show it: active = binding response below about 49% or above about 150%; inactive = in between. The full list was thinned out, with actives kept by preference.

Sequence of Guanine nucleotide-binding protein G(o) subunit alpha (Homo sapiens) (P09471 whole entry, looked up): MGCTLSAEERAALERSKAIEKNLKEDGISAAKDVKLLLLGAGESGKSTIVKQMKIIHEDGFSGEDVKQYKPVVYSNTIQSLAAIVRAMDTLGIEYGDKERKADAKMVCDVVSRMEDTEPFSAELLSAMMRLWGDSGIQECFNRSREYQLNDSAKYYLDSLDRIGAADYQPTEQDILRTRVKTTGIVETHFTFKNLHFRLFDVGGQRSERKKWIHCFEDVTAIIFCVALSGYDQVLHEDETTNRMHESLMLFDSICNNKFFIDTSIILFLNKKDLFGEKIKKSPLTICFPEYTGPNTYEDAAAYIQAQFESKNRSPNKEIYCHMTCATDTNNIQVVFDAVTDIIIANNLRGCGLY

This assay addresses Guanine nucleotide-binding protein G(o) subunit alpha (Homo sapiens) (UniProt P09471). Kind of assay: RGS4-Galphao interaction inhibitors and enhancers – biochemical, multiplexed bead flow cytometry, primary screen (AID 1415).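 Also: fluorescent Galphao activated with aluminum fluoride binding bead-coupled RGS4.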 The conditions noted are these: at 10 µM, actives lie on both sides. For orientation: In flow cytometry, cells or beads pass a laser one at a time.
In the case of `COc1cc(C(CCN2CCN(c3ccccc3)CC2)c2c(OC)cc(OC)c3ccc(=O)oc23)cc(OC)c1OC` (stereo not drawn), the binding response (% of control) was 101% (inactive).

With `C=CCn1c(Cn2nnc3ccccc32)nnc1SCC(=O)N/N=C/c1cc(Br)cc(OC)c1O`, the binding response (% of control) is -38.5% (active).

For `Cc1ccc(NC(=O)CNCc2ccccn2)cc1S(=O)(=O)N(C)C`, the binding response (% of control) is 97.3% (inactive).

On to `COc1ccc(CCNC(=O)C2CC3Cn4c(nc5cc(C)c(C)cc54)C3N2C)cc1` (stereo not drawn), for which the binding response (% of control) was 103% (inactive).

Regarding `COc1ccccc1-n1c(-c2cc(-c3ccco3)[nH]n2)n[nH]c1=S`, the binding response (% of control) is 7.03% (active).

`Cn1cc(C(=O)NCc2ccccc2F)cn1`: the binding response (% of control) is 101% (inactive).

Turning to `COc1ccc(NC(=O)Cn2c(=O)n(Cc3ccco3)c(=O)c3ccccc32)cc1`, the binding response (% of control) was 101% (inactive).

For the molecule `Cn1c(SCC(=O)N2CCCc3ccccc32)nc2ccccc2c1=O`, the binding response (% of control) was 89.2% (inactive).

Consider `COc1cc(NC(=O)CSc2nnc3ccc(-c4ccncc4)nn23)cc(OC)c1`, for which the binding response (% of control) is 98.4% (inactive).

Regarding `CC1CCN(C(=S)NC2CC3CCC2C3)CC1` (stereo not drawn), the binding response (% of control) was 107% (inactive).

Take `CCC(=O)NC(Nc1cc(C)ccn1)(C(F)(F)F)C(F)(F)F`: the binding response (% of control) is 104% (inactive).

As for `CCOc1ccc(-c2ccc(SCC(=O)N3CCOCC3)nn2)cc1`, the binding response (% of control) was 104% (inactive).

`CCCC(=O)n1nc(-c2ccccc2)nc1N`: the binding response (% of control) was 25.8% (active).

`O=C(CN1CCCCC1)N1c2ccccc2Sc2ccc(C(F)(F)F)cc21`: the binding response (% of control) is 21.1% (active).

For `CN1CCN(S(=O)(=O)c2ccc(N3CCN(S(=O)(=O)c4cccs4)CC3)nc2)CC1`, the binding response (% of control) is 101% (inactive).

Regarding `CN1CCN(C(CNS(=O)(=O)c2cccs2)c2cccnc2)CC1` (stereo not drawn), the binding response (% of control) is 0.16% (active).

For the molecule `CCc1c(C)nc2cc(-c3cccs3)[nH]n2c1=O`, the binding response (% of control) was 93.5% (inactive).

For the molecule `Cc1cs/c(=N\N=C\c2ccc(O)cc2)n1Cc1ccco1`, the binding response (% of control) is 99.6% (inactive).

`CCOC(=O)C1Cn2c(nc3c(c2=O)C(C)(CC)Cc2ccccc2-3)S1` (stereo not drawn): the binding response (% of control) is 93% (inactive).

On to `COC(=O)CCCC1=CC2=C(c3ccccc3)C(=O)C(C)(OC(=O)C3CCCC3)C(=O)C2=CN1c1ccc(OC)cc1` (stereo not drawn), for which the binding response (% of control) was 97% (inactive).

As for `Nc1ccc(C(=O)OCC(=O)NC2CCCc3ccccc32)cc1[N+](=O)[O-]` (stereo not drawn), the binding response (% of control) was 98.3% (inactive).

On to `COc1ccc(C)cc1NC(=O)CSc1ccc(Cl)cc1`, for which the binding response (% of control) is 105% (inactive).

In the case of `COCC(C)n1c(C)cc(C(=O)COc2ccc(C)nc2[N+](=O)[O-])c1C` (stereo not drawn), the binding response (% of control) is 99.8% (inactive).

Consider `COc1cccc(C(=O)NNC(=O)c2ccccc2Br)c1`, for which the binding response (% of control) is 103% (inactive).

As to `Cc1nnc(SCC(=O)N2c3ccccc3C(C)(c3ccc(Cl)cc3)CC2(C)C)s1` (stereo not drawn), the binding response (% of control) is 96.9% (inactive).

Turning to `Cc1ccc(C(=O)Cc2nnc(C)s2)cc1`, the binding response (% of control) is 100% (inactive).

As for `COCCNC(=S)Nc1cc(S(=O)(=O)N2CCOCC2)ccc1N1CCCCC1`, the binding response (% of control) was 97.4% (inactive).

On to `CCC(C)NC(=O)CN(C1CCCCC1)S(C)(=O)=O` (stereo not drawn), for which the binding response (% of control) is 99.8% (inactive).

Consider `O=C(CSc1ccc2nnc(-c3ccccc3)n2n1)N1CCCc2ccccc21`, for which the binding response (% of control) was 156% [activator] (active).

Turning to `Cc1ccccc1CC1(CO)CCCN(C(=O)c2cc(-c3ccccc3)no2)C1` (stereo not drawn), the binding response (% of control) is 110% (inactive).

For `Cc1ccc2[nH]c(=O)c(CN3CCCCC3)c(-c3ccccc3)c2c1`, the binding response (% of control) is 101% (inactive).

As for `Cc1ccc(NC(=O)NCC(c2cccnc2)N2CCOCC2)cc1` (stereo not drawn), the binding response (% of control) is 105% (inactive).

For the molecule `O=C(CC1SCCNC1=O)Nc1ccc(Cl)cc1` (stereo not drawn), the binding response (% of control) was 102% (inactive).

Regarding `CCc1n[nH]c(=S)n1/N=C/c1c[nH]c2ccc(Br)cc12`, the binding response (% of control) was 103% (inactive).

`O=C(COc1ccccc1)N1CCc2ccccc2C1`: the binding response (% of control) was 103% (inactive).

In the case of `O=C(c1ccc(=O)oc1)N1CCC(C(O)(c2ccccc2)c2ccccc2)CC1`, the binding response (% of control) is 100% (inactive).

`COc1ccccc1NC(=O)C[n+]1ccccc1`: the binding response (% of control) is 96% (inactive).

For the molecule `COCCCN1C(=O)C(=O)/C(=C(/O)c2ccc3c(c2)CC(C)O3)C1c1cccnc1` (stereo not drawn), the binding response (% of control) was 95% (inactive).

With `CC(C)=CCc1c(O)c(CC=C(C)C)c2occ(-c3ccc(O)cc3)c(=O)c2c1O`, the binding response (% of control) was 96.8% (inactive).

For `Cc1ccccc1C1=NC(C(F)(F)F)(C(F)(F)F)c2c(n(-c3ccc(F)cc3)c(=O)[nH]c2=O)N1`, the binding response (% of control) is 104% (inactive).

For `NC1=NC[C@@H](Cc2ccc(O)cc2)N1CC1CCCCC1`, the binding response (% of control) is 87.1% (inactive).

Consider `Clc1ccc(C2CC(c3cccs3)n3ncnc3N2)cc1Cl` (stereo not drawn), for which the binding response (% of control) is 97.8% (inactive).

Take `Cc1cc(C)cc(N(C(C)C(=O)Nc2c(C)n(C)n(-c3ccccc3)c2=O)S(C)(=O)=O)c1` (stereo not drawn): the binding response (% of control) was 102% (inactive).

As to `CCOC(=O)c1c(Cc2ccc(Cl)cc2)c[nH]c1C`, the binding response (% of control) was 102% (inactive).

For `Cc1ccc(C2NC(C(=O)O)CS2)cc1` (stereo not drawn), the binding response (% of control) was 103% (inactive).

`COC(=O)CCCC1=CC2=CC(=O)C(C)(OC(=O)c3cccs3)C(=O)C2=CN1c1cccc(C#N)c1` (stereo not drawn): the binding response (% of control) is 96% (inactive).

For `C=CCN1CC(C)/C(=N\O)CC1C` (stereo not drawn), the binding response (% of control) is 99.6% (inactive).

Regarding `Cc1cc(C)n(CC(O)CN(c2ccccc2)S(=O)(=O)c2ccc3ccccc3c2)n1` (stereo not drawn), the binding response (% of control) was 13.8% (active).
